Results: PubChem BioAssay AID1159580 (chemical genetic matrix, 2015)
Among all 5,500 compounds or so, about 2,000 (36%) were called active. About 18% were inconclusive and are not listed. Cut-off read from the data, not from the text of the source: active = normalized growth mostly below about 0.91 (no sharp cut-off); inconclusive = no clear call, values can overlap the other calls; inactive = mostly above about 0.92. Some of the results follow.

Assay: chemical genetic growth profiling, strain panel (AID 1159580);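 note: tested at 20 µM; growth read once vehicle control cultures reached saturation at 30 °C; 1 = growth at the plate median or of vehicle wells; lower values mean less growth of the strain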
Conditions: S. cerevisiae deletion strains, growth OD

Measured: normalized growth

CCN(CCCl)Cc1ccccc1Br
inactive: locus YAL040C, strain CLN3, hits give low values 1.06 | locus YCL061C, strain MRC1 (second series), hits give low values 0.994 | locus YDR363W, strain ESC2, hits give low values 0.91 | locus YER002W, strain NOP16, hits give low values 1.04 | locus YJR075W, strain HOC1, hits give low values 0.994 | locus YNL153C, strain GIM3, hits give low values 1.02 | locus YNL175C, strain NOP13, hits give low values 1 | locus YNL197C, strain WHI3, hits give low values 1.02 | locus YNL224C, strain SQS1, hits give low values 0.995 | locus YNL322C, strain KRE1, hits give low values 0.974 | locus YOR083W, strain WHI5 (second series), hits give low values 0.968 | locus YPL241C, strain CIN2, hits give low values 0.999
